High-throughput results (PubChem BioAssay)
D3 ag: qHTS of D3 Dopamine Receptor Agonist: qHTS. D3R DiscoveRx beta-arrestin cells, luminescence, 90 min. 0.58% of 410,000 active. D(3) dopamine receptor (Homo sapiens), P35462. AID 652048, 2013. max activation, %; in the data active means max activation above about 30%; further: 0% is about no effect
Target sequence (P35462 whole entry, looked up): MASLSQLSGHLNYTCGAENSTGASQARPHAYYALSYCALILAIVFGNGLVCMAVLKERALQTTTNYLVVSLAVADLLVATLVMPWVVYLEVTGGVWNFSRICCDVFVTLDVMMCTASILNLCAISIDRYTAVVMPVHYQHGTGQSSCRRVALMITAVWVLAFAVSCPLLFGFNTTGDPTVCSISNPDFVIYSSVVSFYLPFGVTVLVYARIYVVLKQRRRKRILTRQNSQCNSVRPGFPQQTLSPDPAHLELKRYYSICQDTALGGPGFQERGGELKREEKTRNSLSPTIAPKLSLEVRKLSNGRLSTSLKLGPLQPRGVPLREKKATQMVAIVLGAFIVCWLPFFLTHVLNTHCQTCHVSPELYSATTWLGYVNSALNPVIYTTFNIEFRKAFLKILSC
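Cells at 1500/well, incubated overnight, then treated with pinned compounds (dopamine as control) for 90 min at 37 degrees C. DiscoveRx reagent added for 30 - 60 minutes at room temperature; luminescence read.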
S2 tox: Viability Counterscreen for Primary qHTS for Inhibitors of ATXN expression | S2 cells (HEK-293 line with an ATXN2-luciferase reporter) viability, CellTiter-Fluor protease fluorescence, 24 h | Potency, µM (series often up to 56.7 µM), most hits filed as cytotoxic | 0.49% of 400,000 active; further: potency means the concentration at half of the fitted maximal effect; nearly all actives have a fitted effect of over 40% in size
DRD3 antagonist: qHTS of D3 Dopamine Receptor Antagonist: qHTS | D(3) dopamine receptor (Homo sapiens), P35462 | D3R cells, DiscoveRx beta-arrestin luminescence, antagonist mode; stronger effect = lower value | max response, negative = inhibition, % | 2.5% of 360,000 active; in the data active means max response below about -50%; inconclusive means no clear call, values can overlap the other calls; further: on the % scale 0 is the no-effect control and ±100 the full control effect
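Cells plated overnight at 1500 cells/well, then exposed to library compounds with dopamine controls for 90 minutes at 37 degrees C. DiscoveRx reagent added for 30–60 minutes at room temperature; luminescence read, quantitative HTS format.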
HepG2 tox: qHTS for Inhibitors of TGF-b: Cytotox Counterscreen; HepG2 CAGA-GFP viability, ATP luminescence, 18 h; Potency, µM (series often up to 46.1 µM), inactives show at the highest dose activity change, negative = cytotoxicity, most hits filed as cytotoxic; 0.76% of 410,000 active; further: potency means the concentration at half of the fitted maximal effect
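HepG2 CAGA-GFP cells (1000/well, DMEM with 1% FBS) received compound, then TGF-beta at 500 pg/mL final, and were incubated 18 hours at 37 degrees C. Viability was read by CellTiter-Glo luminescence. Media-only wells were set as complete cell-killing and DMSO as no toxicity.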
ATXN2 expr inh: Primary qHTS for Inhibitors of ATXN expression; HEK-293 ATXN2-luciferase reporter, luminescence, 24 h; Potency, µM (titrated, usually from 57 µM), without a hit: top-dose activity change, negative = inhibition, usual class: inhibitors; 0.72% of 360,000 active; AID 1745845, 2022; further: potency means the concentration at half of the fitted maximal effect; on the % scale 0 is the no-effect control and ±100 the full control effect; nearly all actives have a fitted effect of over 55% in size
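qHTS (up to 57 uM final) was run with 24 h compound exposure of reporter cells at 37 °C. Each well was multiplexed: SteadyGlo luminescence measured ATXN2-luciferase expression after a fluorogenic Gly-Phe-AFC viability readout (25 uM final).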
TGFb inhibitor: qHTS for Inhibitors of TGF-b; 1.2% of 410,000 active; AID 588855, 2011; Potency, µM (top dose mostly 46.1 µM), for the others: at the highest dose activity, negative = inhibition, hits mostly inhibitors; HepG2 CAGA-GFP TGF-b/SMAD3 reporter, GFP fluorescence, 18 h; TGF-beta stimulated, 500 pg/mL final; further: potency means the concentration at half of the fitted maximal effect; on the % scale 0 is the no-effect control and ±100 the full control effect; nearly all actives have a fitted effect of over 65% in size
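GFP signal (ex488/em500-530) from TGF-beta-stimulated HEPG2 CAGA-GFP cells, 500 pg/mL final, 18 h at 37 degrees C in DMEM plus 1% FBS, normalized to unstimulated and DMSO-stimulated controls.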
Starred values were filed as active, the others as inactive; i = inactive; ? = inconclusive; · = no result given. Only some compounds are listed: those with a hit (about 4.7% of all), similar ones and a draw of the others. Unless noted, the call rests on the fitted dose curve; in most records, active means well fitted curve in the direction sought with a large enough effect; inconclusive means small, poorly fitted or top-dose-only effect, or another doubt; inactive means no such curve, though single readings can be large; an effect the other way counts as inactive or inconclusive.

SMILES	D3 ag	S2 tox	DRD3 antagonist	HepG2 tox	ATXN2 expr inh	TGFb inhibitor
COc1ccc(CCN2CCC(CN3C(=S)NC[C@@H]3CC(C)C)CC2)cc1OC	-40	i	?	9%	-6%	-4%
C=Cc1ccc(Cn2c(C(=O)O)c(CNCc3ccccc3)c3ccc(OC)cc32)cc1	-12	·	·	-51%	·	·
COc1ccccc1/C=C/CN1CCC(n2nccc2NC(=O)C2CC2)CC1	-24	i	-15	-5%	0%	0%
C=C(c1nc2ccccc2s1)C1Cc2cccc3c2N(CCC3)C1 (configuration not stated)	·	·	·	7.1µM*	·	4µM*
CC1(S(=O)(=O)O)CC(=O)c2ccccc2C1=O (configuration not stated)	2	·	0	-103%	25µM*	?
CCOc1cc(/C=C2\SC(=S)N(N3CCOCC3)C2=O)ccc1O	8	i	28	-11%	·	-7%
O=C(C[n+]1cc(Br)cc2ccccc21)c1ccc(O)c(O)c1	·	·	·	-29%	·	-8%
CCCNC(=O)C1(C)CCN(Cc2ccc(-c3ccccc3)o2)C1 (configuration not stated)	-23	i	-79*	-18%	-2%	6%
COc1ccccc1C(C)NCC(=O)c1c(C)[nH]c2ccccc12 (configuration not stated)	·	·	·	-25%	·	-9%
Cc1ccc(C(=O)Nc2nnc([C@H]3C[C@H](O)[C@@H](CO)O3)s2)cc1	-15	i	-77*	-15%	19%	9%
O=C(Nc1ccc(F)cc1F)c1c(C(F)(F)F)ccnc1Oc1cccc(C(F)(F)F)c1	0	i	-58*	-13%	-20%	?
CCc1cc(OCCCCNCc2ccccc2)ccc1Cl	-13	i	?	-89%	-32%	?
CN1CCN(C2=C(Cl)C(=O)c3ccccc3C2=O)CC1	-20	·	?	10µM*	24µM*	?
COC(=O)c1cc2oc3ccccc3c2n1Cc1cc(C)ccc1C	-9	·	·	-15%	·	·
CCC(COC)Oc1cc(NCc2ccccc2)c2ncn(C(C)C)c2c1 (configuration not stated)	5	22µM*	4	-113%	-3%	?
Cc1c(CN2CCOc3c(O)cc(-c4nc5ccccc5s4)cc3C2)cnn1C	·	i	·	·	·	·
O=C(NCCc1ccccn1)C1CC12CCN(C(=O)c1cccc(C(F)(F)F)c1)CC2 (configuration not stated)	·	i	·	·	·	·
CCCCCCn1c(=O)n2n(c1=O)[C@@H]1CN(S(=O)(=O)c3ccc(C)cc3)C[C@]1(O)[C@@H](OC(=O)NCc1ccccc1F)C2	-2	·	4	7.9µM*	?	13µM*
COC(=O)/C(=C\c1ccc([N+](=O)[O-])o1)NC(=O)c1ccccc1	2	?	-18	13µM*	?	11µM*
COc1ccc(Nc2oc(/C=C/c3ccc(OC)c(OC)c3)nc2C#N)cc1	4	i	·	-26%	13%	-5%
CC(=O)C1=C(c2ccc(C)cc2)N(C(C)=O)n2c(nnc2-c2ccccc2)S1	-7	·	·	-2%	·	-9%
COCCNc1nc(Oc2ccc(C(N)=O)cc2)c2sccc2n1	43*	i	-2	3%	2%	2%
COc1cc(O)ccc1-c1nc2ccc(Br)cn2c1Nc1ccccc1C	10	·	·	16µM*	·	?
